Bioassay records deposited in PubChem BioAssay by National Center for Advancing Translational Sciences (NCATS).
DT40 TDP1 CPT: DT40-hTDP1 cell growth loss with CPT. chicken DT40 Tdp1-/-;hTDP1 cells + 20 nM CPT, ATP luminescence, 48 h. Potency, µM (titrated, usually from 46.2 µM), for inactives: at the highest dose activity change, negative = growth inhibition, usual class: inhibitors. 12% of 420,000 active. AID 686979; also: potency is read from the fitted curve at half-maximal effect; nearly all actives have a fitted effect of over 55% in size
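Chicken DT40 Tdp1-/- cells stably complemented with human TDP1 were seeded at 400 cells/well in medium containing 20 nM camptothecin, exposed to pin-transferred compounds, and grown at 37 °C for at least 48 hr. Viability was read as ATP luminescence.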
TDP1 cell noCPT: qHTS for Inhibitors of human tyrosyl-DNA phosphodiesterase 1 (TDP1): qHTS in cells in absence of CPT; Potency, µM (titrated, usually from 46.2 µM), without a hit: at the highest dose activity change, negative = growth inhibition, usual class: inhibitors; DT40 Tdp1-/- hTDP1 cells, no CPT, ATP luminescence, 48 h; 15% of 420,000 active; also: potency is read from the fitted curve at half-maximal effect; nearly all actives have a fitted effect of over 55% in size
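Growth kinetics read by CellTiter-Glo luminescence after ≥48 hr at 37 °C. Cells: DT40 Tdp1-/- stably carrying human TDP1, 400 per well, compound exposure in the absence of CPT (DMSO vehicle).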
IL1B secr inh: inflammasome signaling inhibition, IL-1 beta readout; AID 743279; THP-1 LPS/ATP IL-1B secretion, AlphaLISA, 16 h; stronger effect = lower value; 4.7% of 360,000 active; activity change, % at 57.5 µM; in the data active = activity change below about -50%; inconclusive = mostly about -30% to -49%
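THP-1 cells pretreated 1 hr with compounds (up to 57.5 uM final), then stimulated with LPS (250 ng/mL final) plus ATP (1.25 mM final); secreted IL-1B measured by AlphaLISA after 16 hr, decreased signal indicating inhibition.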
ELG1 repair inh: inhibitors of ELG1-dependent DNA repair in HEK293T cells; Potency, µM (top dose mostly 46.1 µM), inactives show at the highest dose activity change, negative = inhibition, usual class: inhibitors; HEK293T ELG1-luciferase reporter, luminescence, 16 h; DNA damage induced by 5-fluorouridine; 2.3% of 330,000 active; also: potency is read from the fitted curve at half-maximal effect; nearly all actives have a fitted effect of over 55% in size
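Overnight (16 hr) co-exposure of 2,000 cells/well to 5-fluorouridine and compound at 37 °C preceded detection. Luciferase was quantified via ONE-Glo luminescence; loss of signal denotes inhibition.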
HT1080-NT tox: kills 2HG-producing HT-1080-NT fibrosarcoma cells | HT-1080-NT fibrosarcoma viability, CellTiter-Glo ATP luminescence, 48 h | Potency, µM (highest dose often 46.1 µM), for inactives: top-dose activity, negative = less viability, most hits filed as cytotoxic | 1.6% of 360,000 active;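 also: NT is the 2HG producing partner of a matched IDH1 knockdown line; potency is read from the fitted curve at half-maximal effect; 0% = DMSO-treated cells and -100% = media-only wells without cells; nearly all actives have a fitted effect of over 55% in size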
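Compounds were tested in concentration-response format on HT-1080-NT cells for 48 hours at 37 degrees C. Cell viability came from CellTiter-Glo luminescence; curves were classified by r2, response magnitude and activity.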
HT1080 IDH1KD tx: toxicity to HT-1080 IDH1 knockdown cells (counter line). HT-1080 IDH1 knockdown viability, ATP luminescence, 48 h. Potency, µM (highest dose often 46.1 µM), without a hit: at the highest dose activity, negative = toxicity, usual class: cytotoxic. 2% of 360,000 active;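 also: potency is read from the fitted curve at half-maximal effect; 0% = DMSO wells and -100% = cell-free medium wells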
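Knockdown cells (IDH1KD HT-1080) received compounds 2 h after plating at 750 cells/well and were kept 48 h at 37 °C in 5% FBS RPMI. A CellTiter-Glo luminescence read gave % activity for curve fitting.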
Numbers without * were called inactive; ? = inconclusive; nt = no result given; [ ] = dose if it differs, or a comment. Only some compounds are listed: those with a hit (about 19% of all), similar ones and a draw of the others. Unless noted, calls follow the shape of the dose curve; as a rule, active = well fitted curve in the direction sought with a large enough effect; inconclusive = small, poorly fitted or top-dose-only effect, or another doubt; inactive = no such curve, though single readings can be large; an effect the other way counts as inactive or inconclusive. Unless noted, % is scaled to controls: 0 for no effect and ±100 for the full control effect.

SMILES	DT40 TDP1 CPT	TDP1 cell noCPT	IL1B secr inh	ELG1 repair inh	HT1080-NT tox	HT1080 IDH1KD tx
Cc1ccccc1-c1nc2cc(NC(=O)Cc3ccc(Cl)cc3)ccc2o1	?	21µM*	nt	nt	nt	nt
COc1ccc(NC(=O)C2CC2)cc1S(=O)(=O)N1CCOCC1	4%	-12%	-1	23%	-6%	4%
CN(Cc1ccc(Cl)s1)C(=O)CN1C(=O)N(C)C2(CCCCC2)C1=O	?	-24%	-9	?	8%	16%
COc1ccc(C(O)c2ncc(-c3cccc(C(F)(F)F)c3)[nH]2)cc1 (stereo not given)	?	?	-1	nt	20%	5%
CC(C)c1c(C#N)c(N)nc(SCC(=O)c2cc3ccccc3oc2=O)c1C#N	?	?	-9	-13%	-2%	-6%
Cc1ccc(-n2ncc3c(N4CCN(CCO)CC4)ncnc32)cc1Cl	12µM*	?	nt	nt	nt	nt
CC(=O)c1c(N2CCCCC2)nc(=S)n(-c2ccccc2)c1C	12µM*	5.8µM*	-9	15%	0%	-1%
CC(C)Cc1nc2oc3c(N4CCN(CCO)CC4)ncnc3c2c2c1CCCC2	13µM*	13µM*	-7	?	7%	9%
Cc1cc(C)c(NC(=O)CNC(=O)c2cc(C3CC3)nc3c2cnn3C(C)C)c(C)c1	?	18µM*	-21	nt	0%	-10%
S=c1nc(C23CC4CC(CC(C4)C2)C3)[nH][nH]1	-11%	-15%	10	-1%	-5%	-4%
c1ccc(COc2ncnc3c2ncn3CCCNC2CCN(Cc3ccccc3)CC2)cc1	7.3µM*	4.1µM*	?	nt	23µM*	18µM*
COc1ccccc1C1CN=NC12CCCc1ccccc1C2=O (stereo not given)	?	?	-23	-4%	-22%	-15%
CCOC(=O)C1=C(C)N(C[C@@H]2CC[C@@H](Cc3ccc4cc(OC)ccc4c3)O2)C(=O)NC1c1ccc(OC)cc1 (stereo not given in full)	?	?	0	?	1%	-1%
COC(=O)c1cc([N+](=O)[O-])c(-n2cncn2)c([N+](=O)[O-])c1	5.8µM*	5.8µM*	-14	16%	3%	-3%
COCc1c(C(C)C)nc(C(C)C)c(/C=C/[C@@H](O)C[C@@H](O)CC(=O)O)c1-c1ccc(F)cc1	1.2µM*	0.6µM*	nt	nt	nt	nt
COc1ccccc1NC(=O)c1sc2nc3n(c(=O)c2c1C)N=C(c1cccc(Br)c1)CS3	-9%	1%	nt	nt	nt	nt
CCOC(=O)c1scc(-c2ccc(C)cc2)c1S(=O)(=O)Nc1cccc(CC)c1	12µM*	13µM*	nt	nt	nt	nt
COc1ccc(CNc2ccnc(-c3ccc(N(C)C)cc3)n2)c(OC)c1	26µM*	?	nt	nt	nt	nt
N#C/C(=C\c1cccnc1)C(=O)NC1CCCCC1	?	23µM*	-78*	-11%	8%	6%
Oc1ccc(C[C@H]2CNCCN2CC2(c3ccccc3)CC2)cc1	21µM*	?	-61*	0%	-1%	-12%
CCOc1ccccc1C(=O)N[C@H](C(=O)Nc1nc2c(s1)CCCC2)C(C)C	16µM*	18µM*	?	?	?	?
CC(C)Oc1ccc(C(=O)Nc2nc3ccccc3[nH]2)cc1	18µM*	9.2µM*	-4	?	?	?
CCCC[n+]1c(-c2ccc(Cl)cc2Cl)csc1Nc1ccccc1	?	21µM*	-14	-9%	-12%	0%
CCOc1ccccc1CNC(=O)CCn1ccc2cc(S(=O)(=O)N3CCC(C)CC3)ccc21	9.2µM*	12µM*	nt	nt	nt	nt
Cc1noc(/C=C/c2ccco2)c1S(=O)(=O)N1CCC(C(=O)N2c3ccccc3CC2C)CC1 (stereo not given)	15µM*	18µM*	?	?	-1%	-7%
COC(=O)c1cccc(NC(=O)C2CCN(S(=O)(=O)Cc3ccccc3)CC2)c1C	-8%	7%	nt	nt	nt	nt
C=C1CC2C3CC[C@@]4(OCOC45COCO5)[C@@]3(C)C(O)CC2[C@@]2(C)CCC(=O)C=C12 (stereo not given in full)	?	18µM*	-101*	?	-25%	?
COc1ccccc1Nc1nn2c(=O)c3ccc(C(=O)NCc4cccnc4)cc3nc2s1	nt	nt	nt	6%	nt	nt
